The source made the active and inactive calls. Rule for the calls: active = hit-call score of the fitted dose curve at least 0.9, where 1 is the maximum; inactive = score below 0.9.
Each molecule was assayed against Transcription factor E2F1 (Homo sapiens) (UniProt Q01094) (assay: ATG_E2F_CIS: Attagene CIS-FACTORIAL HepG2 Assay for human E2F Transcription Factor 1 (AID 2282935)). Details: HepG2 Attagene cis-reporter, E2F reporter RNA transcripts; actives raise or lower the signal.
Description: ATG_CIS is a cell-based, multiplexed-readout assay that uses HepG2, a human liver cell line, with measurements taken at 24 hours after chemical dosing in a 24-well plate.ATG_E2F_CIS is one of 52 assay component(s) measured or calculated from the ATG_CIS assay. It is designed to make measurements of mRNA induction, a form of inducible reporter, as detected with fluorescence intensity signals by Reverse transcription polymerase chain reaction (RT-PCR) and Capillary electrophoresis technology.Data from the assay component ATG_E2F_CIS was analyzed into 1 assay endpoint. This assay endpoint, ATG_E2F_CIS, was analyzed with bidirectional fitting relative to DMSO as the negative control and baseline of activity. Using a type of inducible reporter, measures of mRNA for gain or loss-of-signal activity can be used to understand the reporter gene at the transcription factor-level as they relate to the gene E2F1. Furthermore, this assay endpoint can be referred to as a primary readout, because this assay has produced multiple assay endpoints where this one serves a reporter gene function. To generalize the intended target to other relatable targets, this assay endpoint is annotated to the dna binding intended target family, where the subfamily is E2F transcription factor.
Human liver HepG2 cells are transiently transfected with multiple reporter transcription units (MRTUs) in 6-well plates using FuGene 6 reagent (Roche; 3 ml FuGene/1 mg DNA). The MRTU constructs are regulated by a cis-regulating element (promoter). […] A major difference between the CIS and TRANS system is that in CIS activities of endogenous TFs are measured, whereas the TRANS assay evaluates changes in activities of exogenous, chimeric NR-Gal4 proteins. […] At the end of 24 hour incubation, total RNA was isolated using TriZol reagent (Invitrogen). The isolated RNA is then reverse-transcribed using oligo(dT) primer and Mo-MLV reverse transcriptase (Invitrogen) with DNAse I (Ambion) treatment for 30 min. The one-tenth of the produced cDNA was amplified by PCR using Taq DNA polymerase (Invitrogen) and two reporter sequence-specific primers. The PCR products were fluorescently labeled by primer extension with 6-arboxyfluorescein (6-FAM) 5'-labeled reporter sequence-specific primer (2 min at 95 C, 20 s at 68 C and 10 min at 72 C) and these products were digested with 5U of HpaI (New England Biolabs) for 2h at 37 C. The fragments were purified using Qiaquick PCR columns (Qiagen), analyzed on an ABI 3130xL genetic analyzer (Applied Biosystems) with peak positions identified by using a set of X-rhodamine (ROX)-labeled MapMarker1000 molecular weight standards (BioVentures). The raw capillary electrophoresis data was processed using Attagraph software (Attagene).

Transcription factor E2F1 (Homo sapiens), sequence (Q01094 whole entry, looked up): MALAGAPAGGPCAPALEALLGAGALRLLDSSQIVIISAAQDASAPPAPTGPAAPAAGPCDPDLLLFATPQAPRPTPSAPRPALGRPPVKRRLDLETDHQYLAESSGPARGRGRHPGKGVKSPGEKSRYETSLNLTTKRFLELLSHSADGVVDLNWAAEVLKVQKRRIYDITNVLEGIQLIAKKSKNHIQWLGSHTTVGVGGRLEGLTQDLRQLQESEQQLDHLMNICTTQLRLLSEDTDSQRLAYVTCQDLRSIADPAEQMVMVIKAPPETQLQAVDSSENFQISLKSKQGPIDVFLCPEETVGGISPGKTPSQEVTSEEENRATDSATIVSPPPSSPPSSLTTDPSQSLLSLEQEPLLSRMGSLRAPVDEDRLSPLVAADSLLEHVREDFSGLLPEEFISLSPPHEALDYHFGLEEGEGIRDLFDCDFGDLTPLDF

outcome, inactive:
COC(CC(C)CCCC(C)(C)O)OC (stereo not given), COc1ccc(COC(C)=O)cc1, CC(C)CCCCCCCCCCCCCCC(=O)O, O=[N+]([O-])c1cccc(Cl)c1, O=C(Nc1ccc([N+](=O)[O-])cc1)Nc1ccc([N+](=O)[O-])cc1 (tested in a mixture with another compound), COCCc1ccc(OCC(O)CNC(C)C)cc1 (stereo not given), CCC1(C)NC(=O)NC1=O (stereo not given), C=C(C)CNCC, CC/C=C\CC/C=C/CO, OCC#CCO, O=C(Nc1ccc2c(O)c(N=Nc3ccc(N=Nc4ccc(S(=O)(=O)O)cc4)cc3)c(S(=O)(=O)O)cc2c1)c1ccccc1, CCc1ncc(C)[nH]1, ON=C1CCCCC1, CCOC(=O)CCc1ccccc1, CCN(CC)C(=O)N(CC)CC, CCN(CCN)c1cccc(C)c1, C1CCOC1, CC1(C)CCC[C@]2(C)[C@H]3CCO[C@]3(C)CC[C@@H]12, C=C(C)C(=O)OCC(CC)(COC(=O)C(=C)C)COC(=O)C(=C)C, CCOC(=O)[C@@H](C)Oc1ccc(Oc2nc3ccc(Cl)cc3o2)cc1, COc1ccc(N=Nc2cc(C)c(N=Nc3ccc(S(=O)(=O)O)cc3)cc2OC)cc1, CC=Cc1ccc(OCC)c(O)c1, C#CC(C)N(C)C(=O)Nc1ccc(Cl)cc1 (stereo not given), C[C@H]1O[C@@H](O[C@H]2[C@@H](O)C[C@H](O[C@H]3[C@@H](O)C[C@H](O[C@H]4CC[C@@]5(C)[C@H](CC[C@@H]6[C@@H]5C[C@@H](O)[C@]5(C)[C@@H](C7=CC(=O)OC7)CC[C@]65O)C4)O[C@@H]3C)O[C@@H]2C)C[C@H](O)[C@@H]1O, CCCCOCC, CC(C)(C)c1ccc(C(=O)O)cc1, OCC(O)c1ccccc1 (stereo not given), CCCCN(CCCC)C(=O)N(CCCC)CCCC, CC1(C)COCN1, Cc1c(C2(c3cc(Br)c(O)c(Br)c3C)OS(=O)(=O)c3ccccc32)cc(Br)c(O)c1Br, CCOC(=O)C1OC1c1ccccc1 (stereo not given), CCCC1O[C@@H]2C[C@H]3[C@@H]4CCC5=CC(=O)C=C[C@]5(C)[C@H]4[C@@H](O)C[C@]3(C)[C@]2(C(=O)CO)O1 (stereo not given in full), CC[N+](C)(CC)CC, OCc1ccc(Cl)cc1Cl, CC(=O)NCCO, CC(Oc1cc(Cl)ccc1Cl)C(=O)O (stereo not given), CCOC(=O)CN, C[Si](C)(C)O[Si](C)(C)C, CCC1CCCCC1, Cc1ncc[nH]1

— PubChem BioAssay (EPA / NIEHS)
